Values joined by “and” are separate entries in the source; they are usually repeats but may differ in a detail not shown here. Equal values may be shown once. In all, about 5,500 compounds went through this assay and about 2,000 (36%) were called active. Roughly 18% stayed inconclusive and do not appear here. Cut-off read from the data, not from the text of the source: active = normalized growth mostly below about 0.91 (no sharp cut-off); inconclusive = no clear call, values can overlap the other calls; inactive = mostly above about 0.92. This is one part of the list.
Experiment: chemical genetic growth profiling, strain panel (AID 1159580);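 note: tested at 20 µM; growth read once vehicle control cultures reached saturation at 30 °C; 1 = growth at the plate median or of vehicle wells; lower values mean less growth of the strain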
Settings: S. cerevisiae deletion strains, growth OD

Measured: normalized growth

CC1OC(O[C@H]2/C=C/C=C/C=C/C=C/C=C/C=C/C=C/[C@H](C)[C@@H](O)[C@@H](C)[C@H](C)OC(=O)CC(O)CC(O)CCC(O)C(O)CC(O)C[C@]3(O)C[C@H](O)C(C(=O)O)C(C2)O3)C(O)[C@H](N)C1O (stereo partly drawn)
active: locus YAL021C, strain ccr4, stronger effect = lower value 0.0628 | locus YAL026C, strain drs2, stronger effect = lower value 0.059 | locus YBR171W, strain sec66, stronger effect = lower value 0.0768 | locus YCR088W, strain abp1, stronger effect = lower value 0.0609 | locus YDL005C, strain med2, stronger effect = lower value 0.0884 | locus YDR001C, strain nth1, stronger effect = lower value 0.0792 | locus YDR069C, strain doa4, stronger effect = lower value 0.0722 | locus YDR137W, strain rgp1, stronger effect = lower value 0.252 | locus YDR159W, strain sac3, stronger effect = lower value 0.696 | locus YDR195W, strain ref2 0.132 | locus YDR334W, strain swr1, stronger effect = lower value 0.115 | locus YDR335W, strain msn5, stronger effect = lower value 0.508 | locus YDR392W, strain spt3, stronger effect = lower value 0.07 | locus YEL003W, strain gim4, stronger effect = lower value 0.0549 | locus YEL037C, strain rad23, stronger effect = lower value 0.193 | locus YEL061C, strain CIN8 (second series), stronger effect = lower value 0.064 | locus YER016W, strain bim1, stronger effect = lower value 0.819 | locus YER111C, strain swi4, stronger effect = lower value 0.0759 | locus YER155C, strain BEM2 (second series), stronger effect = lower value 0.778 | locus YFR010W, strain ubp6, stronger effect = lower value 0.065 | locus YGL086W, strain mad1, stronger effect = lower value 1.07 [resistant] | locus YGL227W, strain vid30, stronger effect = lower value 0.0641 | locus YGL240W, strain doc1, stronger effect = lower value 0.856 | locus YGL253W, strain hxk2, stronger effect = lower value 0.0796 | locus YHR013C, strain ard1, stronger effect = lower value 1.38 [resistant] | locus YHR079C, strain IRE1, stronger effect = lower value 0.111 | locus YHR142W, strain chs7, stronger effect = lower value 0.843 | locus YJL092W, strain hpr5, stronger effect = lower value 0.0636 | locus YJL115W, strain asf1, stronger effect = lower value 0.893 | locus YJL129C, strain trk1, stronger effect = lower value 0.0757 | locus YKR026C, strain gcn3, stronger effect = lower value 0.0616 | locus YLL001W, strain dnm1, stronger effect = lower value 0.0851 | locus YLL026W, stronger effect = lower value 0.0668 | locus YLL041C, strain sdh2, stronger effect = lower value 0.0791 | locus YLR027C, strain aat2, stronger effect = lower value 0.0727 | locus YLR113W, strain HOG1, stronger effect = lower value 0.125 | locus YLR221C, strain rsa3, stronger effect = lower value 0.342 | locus YLR342W, strain FKS1, stronger effect = lower value 0.807 | locus YLR357W, strain rsc2, stronger effect = lower value 0.123 | locus YLR370C, strain arc18, stronger effect = lower value 0.112 | locus YLR384C, strain iki3, stronger effect = lower value 0.754 | locus YML120C, strain ndi1, stronger effect = lower value 0.0569 | locus YMR058W, strain fet3, stronger effect = lower value 0.0612 | locus YMR125W, strain sto1, stronger effect = lower value 0.0674 | locus YMR129W, stronger effect = lower value 0.0583 | locus YMR205C, strain PFK2, stronger effect = lower value 0.105 | locus YMR231W, strain pep5, stronger effect = lower value 0.881 | locus YNL071W, strain lat1, stronger effect = lower value 0.252 | locus YNL248C, strain rpa49, stronger effect = lower value 0.0699 | locus YNL322C, strain KRE1 (second series), stronger effect = lower value 0.092 | locus YOR001W, strain rrp6, stronger effect = lower value 0.0632 | locus YOR080W, strain dia2, stronger effect = lower value 0.389 | locus YOR231W, strain MKK1, stronger effect = lower value 0.109 | locus YOR290C, strain snf2, stronger effect = lower value 0.0611 | locus YPL078C, strain atp4, stronger effect = lower value 0.157 | locus YPL106C, strain sse1, stronger effect = lower value 0.319 | locus YPL240C, strain hsp82, stronger effect = lower value 0.108 | locus YPL256C, strain CLN2, stronger effect = lower value 0.122
inactive: locus YAL030W, strain snc1, stronger effect = lower value 0.995 | locus YBL061C, strain skt5, stronger effect = lower value 1 | locus YBR009C, strain hhf1, stronger effect = lower value 0.987 | locus YBR021W, strain FUR4, stronger effect = lower value 1.02 | locus YBR023C, strain chs3, stronger effect = lower value 0.957 | locus YBR229C, strain ROT2, stronger effect = lower value 0.996 | locus YBR231C, strain swc5, stronger effect = lower value 0.912 | locus YBR279W, strain paf1, stronger effect = lower value 0.984 | locus YCL011C, strain gbp2, stronger effect = lower value 1 | locus YCL016C, strain dcc1, stronger effect = lower value 0.996 | locus YCL029C, strain bik1, stronger effect = lower value 1.02 | locus YCL069W, strain vba3, stronger effect = lower value 0.977 | locus YDL035C, strain GPR1, stronger effect = lower value 1 | locus YDL040C, strain nat1, stronger effect = lower value 1.01 | locus YDL074C, strain BRE1, stronger effect = lower value 1.03 | locus YDL101C, strain DUN1, stronger effect = lower value 1 | locus YDL134C, strain PPH21, stronger effect = lower value 0.986 | locus YDL185W, strain tfp1, stronger effect = lower value 1.04 | locus YDL192W, strain arf1, stronger effect = lower value 1.01 | locus YDR101C, strain arx1, stronger effect = lower value 1.06 | locus YDR162C, strain NBP2, stronger effect = lower value 0.974 | locus YDR297W, strain sur2, stronger effect = lower value 0.981 | locus YDR318W, strain mcm21, stronger effect = lower value 0.999 | locus YDR388W, stronger effect = lower value 1.02 | locus YDR502C, strain sam2, stronger effect = lower value 1.01 | locus YEL061C, strain CIN8, stronger effect = lower value 1.01 | locus YER015W, strain faa2, stronger effect = lower value 1 | locus YER110C, stronger effect = lower value 1.01 | locus YER155C, strain BEM2, stronger effect = lower value 1 | locus YER167W, strain BCK2, stronger effect = lower value 1.01 | locus YGL078C, strain dbp3, stronger effect = lower value 1 | locus YGL167C, strain pmr1, stronger effect = lower value 1.05 | locus YGL173C, strain kem1, stronger effect = lower value 0.982 | locus YGL248W, strain PDE1, stronger effect = lower value 0.964 | locus YGR135W, strain pre9, stronger effect = lower value 0.997 | locus YGR229C, strain SMI1, stronger effect = lower value 0.904 | locus YGR252W, strain gcn5, stronger effect = lower value 0.952 | locus YHR027C, strain rpn1, stronger effect = lower value 0.991 | locus YHR079C, strain IRE1 (second series), stronger effect = lower value 1.01 | locus YHR094C, strain hxt1, stronger effect = lower value 1.01 | locus YHR129C, strain ARP1, stronger effect = lower value 1.01 | locus YHR200W, strain rpn10, stronger effect = lower value 1.02 | locus YIL066C, strain RNR3, stronger effect = lower value 0.996 | locus YIL073C, strain SPO22, stronger effect = lower value 1.11 | locus YIL125W, strain kgd1, stronger effect = lower value 1.01 | locus YIR030C, strain dcg1, stronger effect = lower value 1.01 | locus YJL095W, strain BCK1 (second series), stronger effect = lower value 1 | locus YJL134W, strain LCB3, stronger effect = lower value 1.01 | locus YJL154C, strain vps35, stronger effect = lower value 0.987 | locus YJL164C, strain tpk1, stronger effect = lower value 0.996 | locus YJL166W, strain qcr8, stronger effect = lower value 0.987 | locus YJL168C, strain set2, stronger effect = lower value 1.01 | locus YJL187C, strain SWE1 (second series), stronger effect = lower value 0.99 | locus YJR043C, strain POL32, stronger effect = lower value 0.95 | locus YJR066W, strain TOR1, stronger effect = lower value 1.01 | locus YJR075W, strain HOC1, stronger effect = lower value 1.03 | locus YKL009W, strain mrt4, stronger effect = lower value 0.963 | locus YKL068W, stronger effect = lower value 0.997 | locus YKL085W, strain MDH1 (second series), stronger effect = lower value 1 | locus YKL085W, strain MDH1, stronger effect = lower value 1 | locus YKL160W, strain elf1, stronger effect = lower value 0.975 | locus YKR001C, strain vps1, stronger effect = lower value 1.04 | locus YKR091W, strain srl3, stronger effect = lower value 1.01 | locus YLR039C, strain RIC1, stronger effect = lower value 1.07 | locus YLR058C, strain SHM2, stronger effect = lower value 0.984 | locus YLR102C, strain apc9, stronger effect = lower value 1.02 | locus YLR258W, strain gsy2, stronger effect = lower value 0.981 | locus YLR262C, strain YPT6 (second series), stronger effect = lower value 0.936 | locus YLR262C, strain YPT6, stronger effect = lower value 1.07 | locus YLR268W, strain sec22, stronger effect = lower value 1.06 | locus YLR320W, strain mms22, stronger effect = lower value 0.917 | locus YLR330W, strain CHS5, stronger effect = lower value 1.02 | locus YLR342W, strain FKS1 (second series), stronger effect = lower value 1.04 | locus YLR371W, strain rom2, stronger effect = lower value 1.03 | locus YLR418C, strain cdc73, stronger effect = lower value 0.973 | locus YML016C, strain PPZ1, stronger effect = lower value 0.986 | locus YML032C, strain rad52, stronger effect = lower value 0.996 | locus YML124C, strain tub3, stronger effect = lower value 1.01 | locus YMR078C, strain ctf18, stronger effect = lower value 1.02 | locus YMR223W, strain ubp8, stronger effect = lower value 0.992 | locus YMR263W, strain SAP30, stronger effect = lower value 1 | locus YMR307W, strain GAS1, stronger effect = lower value 0.768 | locus YNL067W, strain RPL9B, stronger effect = lower value 0.982 | locus YNL153C, strain GIM3, stronger effect = lower value 0.994 | locus YNL183C, strain NPR1, stronger effect = lower value 0.994 | locus YNL209W, strain ssb2, stronger effect = lower value 0.993 | locus YNL233W, strain BNI4, stronger effect = lower value 0.982 | locus YNL250W, strain rad50, stronger effect = lower value 1 | locus YNL271C, strain bni1, stronger effect = lower value 1.01 | locus YNL298W, strain CLA4, stronger effect = lower value 1.01 | locus YNL307C, strain MCK1, stronger effect = lower value 1.03 | locus YNR049C, strain mso1, stronger effect = lower value 0.991 | locus YNR052C, strain pop2, stronger effect = lower value 0.983 | locus YOL012C, strain htz1 0.984 | locus YOL147C, strain pex11, stronger effect = lower value 1.01 | locus YOR061W, strain CKA2, stronger effect = lower value 1.01 | locus YOR069W, strain VPS5, stronger effect = lower value 0.994 | locus YOR070C, strain gyp1, stronger effect = lower value 0.971 | locus YOR083W, strain WHI5, stronger effect = lower value 0.956 | locus YOR106W, strain vam3, stronger effect = lower value 0.983 | locus YOR136W, strain idh2, stronger effect = lower value 1.02 | locus YOR144C, strain elg1, stronger effect = lower value 1.01 | locus YOR184W, strain ser1, stronger effect = lower value 1 | locus YOR265W, strain rbl2, stronger effect = lower value 0.987 | locus YOR270C, strain vph1, stronger effect = lower value 0.792 | locus YOR316C, strain cot1, stronger effect = lower value 1.02 | locus YPL051W, strain arl3, stronger effect = lower value 1 | locus YPL241C, strain CIN2, stronger effect = lower value 1.01 | locus YPR119W, strain clb2, stronger effect = lower value 1.01 | locus YPR141C, strain kar3, stronger effect = lower value 1.01 | locus YPR163C, strain tif3, stronger effect = lower value 1.03 | locus YPR167C, strain met16, stronger effect = lower value 1.03 | strain wtn01, stronger effect = lower value 1.07
0.993 (inactive) and 0.102 (active): locus YJL095W, strain BCK1, stronger effect = lower value
1.01 (inactive) and 0.099 (active): locus YHR030C, strain SLT2, stronger effect = lower value

— PubChem BioAssay AID1159580 (chemical genetic matrix, 2015)
